# PubChem BioAssay AID1159580 (chemical genetic matrix, 2015)
# The whole screen tested about 5,500 compounds, of which about 2,000 (36%) were called active. Not shown: some 18% with an inconclusive outcome. The list shows a part of the results. Unmarked numbers belong to inactive results. No stated cut-off is given here; in the data, active means normalized growth mostly below about 0.91 (no sharp cut-off); inconclusive means no clear call, values can overlap the other calls; inactive means mostly above about 0.92.
# Test: chemical genetic growth profiling, strain panel (AID 1159580);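 further: tested at 20 µM; growth read once vehicle control cultures reached saturation at 30 °C; 1 = growth at the plate median or of vehicle wells; lower values mean less growth of the strain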
# Conditions: S. cerevisiae deletion strains, growth OD
# [1] = locus YAR019C, strain CDC15, active compounds read low
# [2] = locus YBL105C, strain PKC1, active compounds read low
# [3] = locus YBR135W, strain CKS1, active compounds read low
# [4] = locus YBR136W, strain MEC1, active compounds read low
# [5] = locus YBR160W, strain CDC28, active compounds read low
# [6] = locus YDL017W, strain CDC7, active compounds read low
# [7] = locus YDL028C, strain MPS1, active compounds read low
# [8] = locus YDL101C, strain DUN1, active compounds read low
# [9] = locus YDL108W, strain KIN28, active compounds read low
# [10] = locus YDL132W, strain cdc53, active compounds read low
# [11] = locus YDL214C, strain PRR2, active compounds read low
# [12] = locus YDR052C, strain DBF4, active compounds read low
# [13] = locus YDR054C, strain cdc34, active compounds read low
# [14] = locus YDR226W, strain ADK1, active compounds read low
# [15] = locus YDR477W, strain SNF1, active compounds read low
# [16] = locus YER123W, strain YCK3, active compounds read low
# [17] = locus YER133W, strain GLC7, active compounds read low
# [18] = locus YFL009W, strain cdc4, active compounds read low
# [19] = locus YFL029C, strain CAK1, active compounds read low
# [20] = locus YFR003C, strain YPI1, active compounds read low
# [21] = locus YFR019W, strain FAB1, active compounds read low
# [22] = locus YFR028C, strain CDC14, active compounds read low
# [23] = locus YGR040W, strain KSS1, active compounds read low
# [24] = locus YGR052W, strain FMP48, active compounds read low
# [25] = locus YGR092W, strain DBF2, active compounds read low
# [26] = locus YHR030C, strain SLT2, active compounds read low
# [27] = locus YHR079C, strain IRE1, active compounds read low
# [28] = locus YHR082C, strain KSP1, active compounds read low
# [29] = locus YHR205W, strain SCH9, active compounds read low
# [30] = locus YIL147C, strain SLN1, active compounds read low
# [31] = locus YJL095W, strain BCK1, active compounds read low
# [32] = locus YJL128C, strain PBS2, active compounds read low
# [33] = locus YJL157C, strain FAR1, active compounds read low
# [34] = locus YJR016C, strain ILV3, active compounds read low
# [35] = locus YJR066W, strain TOR1 (second series), active compounds read low
# [36] = locus YJR066W, strain TOR1, active compounds read low
# [37] = locus YKL048C, strain ELM1, active compounds read low
# [38] = locus YKL067W, strain YNK1, active compounds read low
# [39] = locus YKL101W, strain HSL1, active compounds read low
# [40] = locus YKL193C, strain SDS22, active compounds read low
# [41] = locus YKL203C, strain TOR2, active compounds read low
# [42] = locus YLR113W, strain HOG1, active compounds read low
# [43] = locus YLR133W, strain CKI1, active compounds read low
# [44] = locus YLR403W, strain SFP1, active compounds read low
# [45] = locus YML070W, strain DAK1, active compounds read low
# [46] = locus YMR001C, strain CDC5, active compounds read low
# [47] = locus YMR205C, strain PFK2 (second series), active compounds read low
# [48] = locus YMR277W, strain FCP1, active compounds read low
# [49] = locus YNL006W, strain LST8, active compounds read low
# [50] = locus YNL020C, strain ARK1, active compounds read low
# [51] = locus YNL161W, strain CBK1, active compounds read low
# [52] = locus YNL183C, strain NPR1, active compounds read low
# [53] = locus YNL207W, strain RIO2, active compounds read low
# [54] = locus YNL222W, strain SSU72, active compounds read low
# [55] = locus YNL307C, strain MCK1 (second series), active compounds read low
# [56] = locus YOL078W, strain AVO1, active compounds read low
# [57] = locus YOL136C, strain PFK27, active compounds read low
# [58] = locus YOR061W, strain CKA2, active compounds read low
# [59] = locus YOR119C, strain RIO1, active compounds read low
# [60] = locus YOR231W, strain MKK1, active compounds read low
# [61] = locus YOR329C, strain SCD5, active compounds read low
# [62] = locus YPL031C, strain PHO85, active compounds read low
# [63] = locus YPL153C, strain RAD53, active compounds read low
# [64] = locus YPL204W, strain HRR25, active compounds read low
# [65] = locus YPL209C, strain IPL1, active compounds read low
# [66] = locus YPL256C, strain CLN2, active compounds read low
# [67] = locus YPR025C, strain CCL1, active compounds read low
# [68] = locus YPR106W, strain ISR1, active compounds read low
# [69] = locus YPR111W, strain DBF20, active compounds read low
# [70] = strain NNK1, active compounds read low
# [71] = strain TSCII, active compounds read low
smiles,measurement,setting,value
Cn1nccc1-c1cc(Cl)cc(Cl)c1O,normalized growth,[1],0.955
same,normalized growth,[2],0.959
same,normalized growth,[3],0.963
same,normalized growth,[4],0.959
same,normalized growth,[5],0.969
same,normalized growth,[6],0.962
same,normalized growth,[7],0.964
same,normalized growth,[8],0.964
same,normalized growth,[9],0.967
same,normalized growth,[10],0.966
same,normalized growth,[11],0.799
same,normalized growth,[12],0.971
same,normalized growth,[13],0.969
same,normalized growth,[14],0.981
same,normalized growth,[15],0.731
same,normalized growth,[16],0.739
same,normalized growth,[17],0.687 (active)
same,normalized growth,[18],0.982
same,normalized growth,[19],0.952
same,normalized growth,[20],0.961
same,normalized growth,[21],0.869
same,normalized growth,[22],0.975
same,normalized growth,[23],0.745
same,normalized growth,[24],0.742
same,normalized growth,[25],0.722
same,normalized growth,[26],0.617 (active)
same,normalized growth,[27],0.698
same,normalized growth,[28],0.748
same,normalized growth,[29],0.787
same,normalized growth,[30],0.96
same,normalized growth,[31],0.676
same,normalized growth,[32],0.917
same,normalized growth,[33],0.749
same,normalized growth,[34],0.962
same,normalized growth,[35],0.673
same,normalized growth,[36],0.686
same,normalized growth,[37],0.908
same,normalized growth,[38],0.817
same,normalized growth,[39],0.835
same,normalized growth,[40],0.934
same,normalized growth,[41],0.798
same,normalized growth,[42],0.571 (active)
same,normalized growth,[43],0.825
same,normalized growth,[44],0.678
same,normalized growth,[45],0.719
same,normalized growth,[46],0.947
same,normalized growth,[47],0.795
same,normalized growth,[48],0.934
same,normalized growth,[49],0.968
same,normalized growth,[50],0.819
same,normalized growth,[51],0.956
same,normalized growth,[52],0.757
same,normalized growth,[53],0.948
same,normalized growth,[54],0.964
same,normalized growth,[55],0.798
same,normalized growth,[56],0.95
same,normalized growth,[57],0.773
same,normalized growth,[58],0.744
same,normalized growth,[59],0.798
same,normalized growth,[60],0.795
same,normalized growth,[61],0.963
same,normalized growth,[62],0.704
same,normalized growth,[63],0.718
same,normalized growth,[64],0.685
same,normalized growth,[65],0.965
same,normalized growth,[66],0.718 (active)
same,normalized growth,[67],0.961
same,normalized growth,[68],0.948
same,normalized growth,[69],0.952
same,normalized growth,[70],0.96
same,normalized growth,[71],0.947
O=S(=O)(NCc1ccc(C(F)(F)F)cc1)c1cccc(C(F)(F)F)c1,normalized growth,[1],0.985
same,normalized growth,[2],0.986
same,normalized growth,[3],0.982
same,normalized growth,[4],0.985
same,normalized growth,[5],0.988
same,normalized growth,[6],0.989
same,normalized growth,[7],0.98
same,normalized growth,[8],0.987
same,normalized growth,[9],0.983
same,normalized growth,[10],0.973
same,normalized growth,[11],0.945
same,normalized growth,[12],0.987
same,normalized growth,[13],0.985
same,normalized growth,[14],0.99
same,normalized growth,[15],0.956
same,normalized growth,[16],0.908
same,normalized growth,[17],0.948
same,normalized growth,[18],0.974
same,normalized growth,[19],0.977
same,normalized growth,[20],0.983
same,normalized growth,[21],0.981
same,normalized growth,[22],0.983
same,normalized growth,[23],0.958
same,normalized growth,[24],0.97
same,normalized growth,[25],0.942
same,normalized growth,[26],0.883
same,normalized growth,[27],0.886
same,normalized growth,[28],1.04
same,normalized growth,[29],0.943
same,normalized growth,[30],0.984
same,normalized growth,[31],0.869
same,normalized growth,[32],0.917
same,normalized growth,[33],0.954
same,normalized growth,[34],0.984
same,normalized growth,[35],0.922
same,normalized growth,[36],1.02
same,normalized growth,[37],0.976
same,normalized growth,[38],0.96
same,normalized growth,[39],0.936
same,normalized growth,[40],0.983
same,normalized growth,[41],1.01
same,normalized growth,[42],0.802 (active)
same,normalized growth,[43],0.976
same,normalized growth,[44],0.971
same,normalized growth,[45],0.921
same,normalized growth,[46],0.987
same,normalized growth,[47],0.948
same,normalized growth,[48],0.984
same,normalized growth,[49],0.98
same,normalized growth,[50],0.964
same,normalized growth,[51],0.985
same,normalized growth,[52],1.04
same,normalized growth,[53],0.987
same,normalized growth,[54],0.983
same,normalized growth,[55],0.954
same,normalized growth,[56],0.987
same,normalized growth,[57],0.916
same,normalized growth,[58],0.987
same,normalized growth,[59],1.02
same,normalized growth,[60],0.952
same,normalized growth,[61],0.987
same,normalized growth,[62],0.95
same,normalized growth,[63],0.937
same,normalized growth,[64],0.918
same,normalized growth,[65],0.986
same,normalized growth,[66],0.885
same,normalized growth,[67],0.981
same,normalized growth,[68],0.979
same,normalized growth,[69],0.97
same,normalized growth,[70],0.984
same,normalized growth,[71],0.995
O=S(=O)(NCc1ccc(C(F)(F)F)cc1)c1cc(Br)c(Br)s1,normalized growth,[1],0.987
same,normalized growth,[2],0.969
same,normalized growth,[3],0.971
same,normalized growth,[4],0.985
same,normalized growth,[5],0.966
same,normalized growth,[6],0.967
same,normalized growth,[7],0.984
same,normalized growth,[8],0.975
same,normalized growth,[9],0.974
same,normalized growth,[10],0.973
same,normalized growth,[11],0.786
same,normalized growth,[12],0.979
same,normalized growth,[13],0.973
same,normalized growth,[14],0.984
same,normalized growth,[15],0.856
same,normalized growth,[16],0.747
same,normalized growth,[17],0.794
same,normalized growth,[18],0.979
same,normalized growth,[19],0.982
same,normalized growth,[20],0.974
same,normalized growth,[21],0.845
same,normalized growth,[22],0.967
same,normalized growth,[23],0.818
same,normalized growth,[24],0.729
same,normalized growth,[25],0.801
same,normalized growth,[26],0.645 (active)
same,normalized growth,[27],0.813
same,normalized growth,[28],0.607 (active)
same,normalized growth,[29],0.618
same,normalized growth,[30],0.98
same,normalized growth,[31],0.741
same,normalized growth,[32],0.924
same,normalized growth,[33],0.872
same,normalized growth,[34],0.98
same,normalized growth,[35],0.794
same,normalized growth,[36],0.689
same,normalized growth,[37],0.791 (active)
same,normalized growth,[38],0.835
same,normalized growth,[39],0.714 (active)
same,normalized growth,[40],0.967
same,normalized growth,[41],0.851
same,normalized growth,[42],0.721 (active)
same,normalized growth,[43],0.839
same,normalized growth,[44],0.808
same,normalized growth,[45],0.797
same,normalized growth,[46],0.964
same,normalized growth,[47],0.831
same,normalized growth,[48],0.965
same,normalized growth,[49],0.98
same,normalized growth,[50],0.838
same,normalized growth,[51],0.969
same,normalized growth,[52],0.659
same,normalized growth,[53],0.977
same,normalized growth,[54],0.967
same,normalized growth,[55],0.846
same,normalized growth,[56],0.969
same,normalized growth,[57],0.811
same,normalized growth,[58],0.848
same,normalized growth,[59],0.772
same,normalized growth,[60],0.792
same,normalized growth,[61],0.969
same,normalized growth,[62],0.774
same,normalized growth,[63],0.716
same,normalized growth,[64],0.795
same,normalized growth,[65],0.973
same,normalized growth,[66],0.728 (active)
same,normalized growth,[67],0.965
same,normalized growth,[68],0.97
same,normalized growth,[69],0.982
same,normalized growth,[70],0.968
same,normalized growth,[71],0.97
